# Screening data deposited in PubChem by National Center for Advancing Translational Sciences (NCATS).
# HCMV inh: qHTS Assay for inhibitors of the human cytomegalovirus (HCMV). hit rate 4.5% among 410,000. AID 1259415, 2018. activity change, negative = inhibition, % at 57.5 µM. HFF cells, HCMV-luciferase reporter, 72 h; stronger effect = lower value; in the data active means activity change below about -60%; inconclusive means no clear call, values can overlap the other calls; inactive means above about -39%
#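 Two-dose cell screen: HFF monolayers treated with compounds and infected with luciferase-expressing HCMV at 1 PFU/cell, 72 h at 37C, then lysed for luciferase measurement.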
# HCV inh: qHTS Assay for Inhibitors of Hepatitis C Virus (HCV). Potency, µM (doses to about 41.8 µM), actives largely listed as inhibitors. hit rate 3.4% among 340,000. Huh7.5.1 HCVcc-Cre infection, luciferase reporter, 44 h. AID 651820, 2012
#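 Luciferase read-out (15 sec integration) after a 15 min room-temperature substrate step quantifies HCVcc-Cre infection. Cells, 1,000 per well, had compound added 4 h post-plating, then virus at ~0.5 moi, and were cultured 44 h.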
# Pf growth 96h: Primary qHTS for delayed death inhibitors of the malarial parasite plastid, 96 hour incubation; hit rate 6.9% among 320,000; P. falciparum luciferase reporter growth, 96 h; Potency, µM (highest dose often 28.7 µM), most hits filed as inhibitors
#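 P. falciparum expressing integrated firefly luciferase grown in erythrocytes (2% hematocrit, 0.05% parasitemia final) with compounds for 96 hours at 37 C, 5% CO2. Growth inhibition read as loss of luminescence after adding luciferase detection reagent.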
# Pf growth 48h: Primary qHTS for delayed death inhibitors of the malarial parasite plastid, 48 hour incubation. hit rate 5.9% among 310,000. Potency, µM (top dose mostly 28.7 µM), most hits filed as inhibitors. P. falciparum luciferase growth in erythrocytes, 48 h
#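 Parasite viability was followed by luminescence of a genomically integrated firefly luciferase. Cultures held 0.1% parasitemia at 2% hematocrit (final), incubated under 5% CO2 at 37 C.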
# Numbers stand for hits; n = inactive; u = inconclusive; x = not tested or not shown; ! = repeats disagree; [ ] = another dose, or the depositor's remark. A selection: hits, their analogues and other compounds. The true share with any hit is near 13%. Unless noted, the call rests on the fitted dose curve; in most records, active means well fitted inhibition curve with a large enough effect; inconclusive means small, poorly fitted or top-dose-only effect, or another doubt; inactive means no such curve, though single readings can be large or run the other way.
SMILES,HCMV inh,HCV inh,Pf growth 96h,Pf growth 48h
COc1cc(/C=N/NC(=O)CC23CC4CC(CC(C4)C2)C3)cc(Br)c1OCC(=O)N(C)C,n,u,u,13.1µM
COc1ccc(/C=C(\NC(=O)c2ccccc2)C(=O)NC2CCCCC2)cc1,n,x,x,x
COc1ccc(-c2noc(N3CCCC(C(=O)Nc4ccccc4F)C3)n2)cc1 (stereo not drawn),n,n,10µM,n
CCn1c(CN2CCOCC2)nc2cc(NC(=O)c3cccc([N+](=O)[O-])c3)ccc21,n,x,x,x
Cc1cccc(C2c3[nH]c4ccccc4c3CCN2C(=O)c2nn(C)c(=O)c3ccccc23)n1 (stereo not drawn),n,u,8.3µM,u
O=[N+]([O-])c1cc(S(=O)(=O)Nc2cccc(Cl)c2)ccc1N/N=C/c1ccc(N2CCOCC2)cc1,n,n,u,1.9µM
COc1ccc(N2CCN(C(=O)c3cccc(S(=O)(=O)N4CCc5ccccc54)c3)CC2)cc1,n,u,x,x
CCN(CC)C(=O)Cn1c(=O)n(Cc2ccc(C(=O)NCCCOC)cc2)c(=O)c2ccccc21,n,x,x,x
CCOc1ccc(Br)cc1CNCc1cccnc1,n,n,u,n
COc1ccc(C(=O)CSc2nnc(-c3ccco3)n2C)cc1,n,n,x,n
Fc1cccc2sc(Nc3nnc(-c4ccccc4)o3)nc12,n,n,n,n
CC(C)CCNC(=O)c1cccc(S(=O)(=O)N2CCc3ccccc32)c1,n,u,u,x
COc1cc(NC(=O)COc2ccc(-n3cnnn3)cc2)cc(OC)c1OC,n,11.2µM,x,x
CCC1CCCCN1CCCNS(=O)(=O)c1ccc2c(c1)oc(=O)n2C (stereo not drawn),n,n,2.9µM,12µM
CCOc1ccc(NC(=O)CSc2nnc3scc(-c4ccccc4)n23)cc1,n,x,x,x
COc1ccc(NC(=O)C(Cc2c[nH]c3ccccc23)NC(=O)OC(C)(C)C)cc1 (stereo not drawn),n,x,x,x
CCOC(=O)c1c(NC(=O)CSc2nnc(-c3ccco3)o2)sc(C(C)=O)c1C,n,u,n,n
Cc1c(NC(=O)CSc2nnc3c4ccccc4n(CCc4ccccc4)c3n2)c(=O)n(-c2ccccc2)n1C,-85,u,n,n
Cc1ccc2c(c1)C(c1ccc(F)cc1)N(C(=O)c1ccc(S(=O)(=O)N(C)C)cc1)CC(=O)N2 (stereo not drawn),x,n,n,x
CC1CN(c2ncnc3c2c(-c2ccccc2)cn3-c2ccc(F)cc2)CC(C)O1 (stereo not drawn),n,10µM,u,u
COc1cc(/C=N\NC(=O)c2ccc(-c3ccccc3)cc2)cc(Br)c1O,-68.4,u,n,n
COc1ccc(CNc2oc(-c3ccc(COc4ccccc4C)o3)nc2C#N)cc1,n,x,x,x
CCCCn1c(O)c(C(C)=NCc2cc(OC)cc(OC)c2)c(=O)[nH]c1=O,n,u,x,n
CCc1ccc(NC(=O)C(CC)n2c(=O)c(-c3ccccc3NC(C)=O)nc3ccccc32)cc1 (stereo not drawn),-91,x,x,x
c1ccc(OCc2nc(-c3ccncc3)no2)cc1,n,n,11.7µM,n
SMILES,HCMV inh,HCV inh,Pf growth 96h,Pf growth 48h
Cc1ccc(NC(=O)C(Cc2ccccc2)NS(=O)(=O)c2cccc3nsnc23)c(C)c1 (stereo not drawn),n,x,x,x
CC1N(C)c2cc(NC(=O)c3ccco3)c(P(=O)(Nc3ccc([N+](=O)[O-])cc3)N3CCOCC3)cc2C1(C)C (stereo not drawn),u,8.91µM,9.28µM,5.86µM
Cc1cccc2sc(N(Cc3cccnc3)C(=O)c3cccs3)nc12,n,x,x,x
O=C(CCCCCn1c(=O)[nH]c2ccccc2c1=O)NC1CCCC1,n,x,x,x
CC(C)C(C)(C#N)NC(=O)CSc1nc2scc(-c3ccco3)c2c(=O)n1-c1ccccc1 (stereo not drawn),n,u,u,9.3µM
CCOP(=O)(OCC)C(Nc1ccccn1)c1ccc(F)cc1 (stereo not drawn),-69.6,n,n,n
COc1cccc(-c2nnc3n(Cc4ccc(C)cc4)c(=O)c4ccccc4n23)c1O,n,x,x,x
CCN(c1ccccc1)S(=O)(=O)c1ccc(Cl)c(NC(=O)COC(=O)c2cc(O)c3ccccc3c2O)c1,x,x,11.7µM,13.1µM
C=CCOC(=O)c1[nH]c2c(c1C)C(=O)CC(c1cc(OC)c(OC)c(OC)c1)C2 (stereo not drawn),x,u,11.7µM,9.28µM
Cn1cc(CCCC(=O)NCc2ccc(F)cc2)c2ccccc21,n,n,2.1µM,u
Cc1cccc(C2c3[nH]c4ccccc4c3CCN2C(=O)Cc2nc(-c3ccccc3)n[nH]2)n1 (stereo not drawn),n,u,n,12µM
CCOc1cccc2cc(S(=O)(=O)c3ccccc3F)c(=O)oc12,n,x,x,x
CCCCOC(=O)NS(=O)(=O)c1sc(CC(C)C)cc1-c1ccc(Cn2c(CC)nc3c(C)cc(C)nc32)cc1,x,13µM,u,15µM
COc1ccc2c(C)c(Cc3ccccc3)c(=O)oc2c1OC,n,u,n,12µM
COc1cccc(C2c3[nH]c4ccccc4c3C[C@H]3C(=O)N(C4CC4)CC(=O)N23)c1 (stereo partly drawn),n,n,1.9µM,3.3µM
Cc1ccc(-c2cc(NC(=O)COc3ccc(Cl)cc3C)on2)cc1,n,x,x,x
CC(=O)c1cccc(NC(=O)Nc2sc3nc4n(c(=O)c3c2C)CCC(C)CC4)c1 (stereo not drawn),n,x,x,x
CCOC(=O)c1ccc(N2C(=O)c3n[nH]c(-c4ccco4)c3C2c2cccc(F)c2)cc1 (stereo not drawn),-98,x,x,x
COc1cccc(C(=O)N2CCN(CCCc3ccccc3)CC2)c1OC,u,35µM,x,n
COCCCNC(=O)c1cc2c(=O)oc3ccc(C)cc3c2s1,n,x,x,x
COC1=C(Nc2ccc(OC)cc2)C(=O)c2ccccc2C1=O,n,n,u,2.3µM
CCOC(=O)C1CCN(c2ncnc3c2c(-c2ccccc2)cn3-c2ccccc2)CC1,n,10µM,n,u
O=C(OCC(=O)N1CCN(c2ccccc2)CC1)c1cc(Cl)ccc1[N+](=O)[O-],n,n,11.7µM,n
Cc1cccc(NC(=O)C2CCN(c3nnc(C)c4c(C)n(-c5ccccc5)nc34)CC2)c1C,n,x,x,x
Cc1cccc(CNS(=O)(=O)c2csc(C(N)=O)c2)c1,n,n,n,n
SMILES,HCMV inh,HCV inh,Pf growth 96h,Pf growth 48h
COc1ccccc1CNC(=O)Cn1c(-c2cccs2)cc2cc(F)ccc21,n,x,x,x
CCn1cc(/C=C(\NC(=O)c2ccccc2OC)C(=O)NCCCN2CCOCC2)c2ccccc21,n,n,9.3µM,u
Fc1ccc(/C=C\c2nccc3c2[nH]c2ccccc23)cc1,n,u,n[5.75 µM],u
NCCC(=O)NC[C@H]1O[C@@H](n2cnc3c(N)ncnc32)[C@H](O)[C@@H]1O,n,n,x,x
CCOc1ccccc1OCC(=O)Nc1cc(S(=O)(=O)N2CCCCC2)ccc1OC,n,u,n,u
Cc1cc(C)c2c(ccc3cccc[n+]32)c1,u,1µM,x,x
COc1cc2cnc(-c3ccsc3)c(-c3ccc(F)cc3)c2cc1OC,n,6.3µM,u,u
Cc1ccc(CNC(=O)c2cc(-c3ccc(C)cc3)nc3n[nH]c(-c4cccc([N+](=O)[O-])c4)c23)cc1,n,x,x,x
O=C(CSc1nnc(NC(=O)NC2CCCCC2)s1)Nc1ccccc1F,n,x,x,x
CCOC(=O)C1CCN(C(=O)CCCCn2c(=O)[nH]c3ccccc3c2=O)CC1,-79,n,n,n
Cc1ccc(-n2ncc3c(N4CCCCC4)ncnc32)cc1Cl,-89,x,x,x
CCCCn1c2ccc(C)cc2c2nnc(SCCN3CCCCC3)nc21,n,u,u,13.1µM
